Holding throughout (test): DAPPL (digital affinity profiling via proximity ligation, sequencing); 10 mM Tris-HCl pH 7.5, 50 mM NaCl, 1 mM DTT, 4% glycerol, room temperature, 30 min; GST-TFs on glutathione beads, 16-mer random dsDNA library, 0.1% formaldehyde crosslink after washing; high values mean tight binding
One assay has as its target T1, FLI1 (Homo sapiens, UniProt Q01543 1-452).
T1 sequence: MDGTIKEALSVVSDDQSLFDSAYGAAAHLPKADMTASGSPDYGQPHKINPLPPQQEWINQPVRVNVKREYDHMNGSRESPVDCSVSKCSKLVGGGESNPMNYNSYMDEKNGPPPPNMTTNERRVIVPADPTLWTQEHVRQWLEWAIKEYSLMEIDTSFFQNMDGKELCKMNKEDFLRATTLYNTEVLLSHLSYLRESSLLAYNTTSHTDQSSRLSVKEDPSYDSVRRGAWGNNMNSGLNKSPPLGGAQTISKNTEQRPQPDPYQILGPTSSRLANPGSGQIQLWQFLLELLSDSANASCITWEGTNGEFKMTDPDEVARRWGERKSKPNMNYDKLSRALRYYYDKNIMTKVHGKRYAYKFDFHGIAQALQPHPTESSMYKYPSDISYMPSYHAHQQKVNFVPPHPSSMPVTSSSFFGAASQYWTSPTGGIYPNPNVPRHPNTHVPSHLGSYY
As to conditions: protein: recombinant; tags: N-terminal GST; dsDNA, one strand shown. The method in brief: (§1)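 Beads coated with glutathione captured GST-fused human transcription factors that had been expressed in yeast, and the factors were then given DNA barcodes and pooled with a tag-only sample. The pools were incubated with 200 nmole of a random double-stranded 16-mer DNA library in Tris/NaCl/DTT/glycerol buffer for 30 min at room temperature, washed, crosslinked with 0.1% formaldehyde and proximity-ligated with BsaI/T4 ligase at 37 °C for 1 h. PCR amplification and Illumina NextSeq500 sequencing came last. Binding signal is each hexamer's read frequency for a factor divided by its frequency for the tag-only sample.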

The next assay concerns the target T2, ELK1 (Homo sapiens, UniProt P19419 1-428).
T2 sequence: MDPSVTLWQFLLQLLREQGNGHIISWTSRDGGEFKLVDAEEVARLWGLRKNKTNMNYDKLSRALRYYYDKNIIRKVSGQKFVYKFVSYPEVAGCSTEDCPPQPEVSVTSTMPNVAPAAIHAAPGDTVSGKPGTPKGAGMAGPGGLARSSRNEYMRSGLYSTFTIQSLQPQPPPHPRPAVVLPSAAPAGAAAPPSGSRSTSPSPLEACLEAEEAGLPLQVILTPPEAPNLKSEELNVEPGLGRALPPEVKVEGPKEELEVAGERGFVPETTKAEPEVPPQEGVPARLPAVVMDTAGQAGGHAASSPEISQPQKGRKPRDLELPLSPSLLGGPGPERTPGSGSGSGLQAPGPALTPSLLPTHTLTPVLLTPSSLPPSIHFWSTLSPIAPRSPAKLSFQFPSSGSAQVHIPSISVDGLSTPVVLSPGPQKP
As to conditions: protein: recombinant; tags: N-terminal GST; dsDNA, one strand shown. The method, boiled down: as §1

A further assay addresses T3, GABPA (Homo sapiens, UniProt Q06546 1-454).
T3 sequence: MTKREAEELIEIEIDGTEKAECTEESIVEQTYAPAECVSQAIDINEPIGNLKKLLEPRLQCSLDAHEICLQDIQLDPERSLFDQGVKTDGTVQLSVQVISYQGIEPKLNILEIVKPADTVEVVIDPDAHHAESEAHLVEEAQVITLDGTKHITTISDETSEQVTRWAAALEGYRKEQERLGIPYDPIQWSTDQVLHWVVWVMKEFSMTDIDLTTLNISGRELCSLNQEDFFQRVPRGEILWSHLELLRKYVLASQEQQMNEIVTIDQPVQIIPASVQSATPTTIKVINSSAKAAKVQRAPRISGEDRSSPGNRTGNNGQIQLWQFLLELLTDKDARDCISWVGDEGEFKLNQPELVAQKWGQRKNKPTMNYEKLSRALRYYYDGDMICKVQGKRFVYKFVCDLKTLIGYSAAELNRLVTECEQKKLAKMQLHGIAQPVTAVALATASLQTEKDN
As to conditions: protein: recombinant; tags: N-terminal GST; dsDNA, one strand shown. The method in brief:
as §1

For another assay, the target named is T4, ERG (Homo sapiens, UniProt P11308 1-479).
T4 sequence: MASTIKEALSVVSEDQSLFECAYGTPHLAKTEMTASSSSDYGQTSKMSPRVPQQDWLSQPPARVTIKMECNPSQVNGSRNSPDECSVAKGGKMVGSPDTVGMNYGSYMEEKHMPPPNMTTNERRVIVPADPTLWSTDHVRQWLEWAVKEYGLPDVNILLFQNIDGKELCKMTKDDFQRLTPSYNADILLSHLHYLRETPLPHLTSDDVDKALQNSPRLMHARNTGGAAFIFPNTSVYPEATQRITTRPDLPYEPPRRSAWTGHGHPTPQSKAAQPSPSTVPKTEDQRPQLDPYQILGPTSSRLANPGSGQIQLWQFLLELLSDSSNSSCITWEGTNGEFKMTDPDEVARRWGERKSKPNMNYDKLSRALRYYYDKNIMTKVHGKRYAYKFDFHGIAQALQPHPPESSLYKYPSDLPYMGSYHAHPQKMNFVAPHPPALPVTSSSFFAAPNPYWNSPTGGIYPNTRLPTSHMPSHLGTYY
As to conditions: protein: recombinant; tags: N-terminal GST; dsDNA, one strand shown. The method in brief: as §1

For the next assay, the target named is ELF1 (Homo sapiens, UniProt P32519 1-619). As to conditions: protein: recombinant; tags: N-terminal GST; dsDNA, one strand shown. The method in brief:
as §1

The next assay concerns the target T5, EHF (Homo sapiens, UniProt Q9NZC4 1-300).
T5 sequence: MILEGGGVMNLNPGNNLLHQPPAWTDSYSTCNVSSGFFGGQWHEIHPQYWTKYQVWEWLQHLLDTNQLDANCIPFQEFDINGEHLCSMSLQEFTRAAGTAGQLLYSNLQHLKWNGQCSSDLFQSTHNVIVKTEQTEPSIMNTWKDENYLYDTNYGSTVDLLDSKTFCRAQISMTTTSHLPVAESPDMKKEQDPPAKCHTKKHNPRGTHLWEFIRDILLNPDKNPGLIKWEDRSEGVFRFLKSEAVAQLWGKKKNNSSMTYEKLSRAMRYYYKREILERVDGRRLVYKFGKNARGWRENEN
As to conditions: protein: recombinant; tags: N-terminal GST; dsDNA, one strand shown. The method, boiled down:
as §1

Another assay addresses SPI1 (Homo sapiens, UniProt P17947 1-270). As to conditions: protein: recombinant; tags: N-terminal GST; dsDNA, one strand shown. The method, boiled down: as §1
The next assay concerns the target ETV5 (Homo sapiens, UniProt P41161 1-510). As to conditions: protein: recombinant; tags: N-terminal GST; dsDNA, one strand shown. The method, boiled down:
as §1

In another assay the target is HSF1 (Homo sapiens, UniProt Q00613 1-529). As to conditions: protein: recombinant; tags: N-terminal GST; chain copies: 3; dsDNA, one strand shown. The method in brief: as §1
For the next assay, the target named is T6, SPIC (Homo sapiens, UniProt Q8N5J4 1-248).
T6 sequence: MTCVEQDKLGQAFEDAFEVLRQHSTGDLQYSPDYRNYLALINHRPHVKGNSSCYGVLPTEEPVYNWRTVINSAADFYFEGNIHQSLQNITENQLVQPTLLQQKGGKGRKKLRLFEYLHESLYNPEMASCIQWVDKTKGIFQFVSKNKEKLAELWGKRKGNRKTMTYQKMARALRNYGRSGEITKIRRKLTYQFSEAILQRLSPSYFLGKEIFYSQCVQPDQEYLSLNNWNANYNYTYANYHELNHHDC
As to conditions: protein: recombinant; tags: N-terminal GST; dsDNA, one strand shown. The method, boiled down:
as §1

A further assay has as its target ELF4 (Homo sapiens, UniProt Q99607 1-663). As to conditions: protein: recombinant; tags: N-terminal GST; dsDNA, one strand shown. The method, boiled down:
as §1

The next assay deals with T7, ELF3 (Homo sapiens, UniProt P78545 1-371).
T7 sequence: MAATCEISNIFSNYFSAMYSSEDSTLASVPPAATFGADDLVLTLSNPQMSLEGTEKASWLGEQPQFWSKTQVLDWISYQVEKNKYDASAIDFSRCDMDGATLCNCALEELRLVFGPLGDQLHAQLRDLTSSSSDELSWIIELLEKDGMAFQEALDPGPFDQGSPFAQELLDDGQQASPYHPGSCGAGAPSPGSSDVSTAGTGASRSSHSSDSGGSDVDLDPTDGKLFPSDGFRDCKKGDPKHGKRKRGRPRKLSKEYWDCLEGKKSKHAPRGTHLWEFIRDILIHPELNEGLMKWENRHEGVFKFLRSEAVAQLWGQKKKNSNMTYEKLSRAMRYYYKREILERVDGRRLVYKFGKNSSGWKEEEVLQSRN
As to conditions: protein: recombinant; tags: N-terminal GST; dsDNA, one strand shown. The method in brief:
as §1

For a further assay, the target named is CRX (Homo sapiens, UniProt O43186 1-299). As to conditions: protein: recombinant; tags: N-terminal GST; dsDNA, one strand shown. The method, boiled down: as §1
The target of another assay is ETV1 (Homo sapiens, UniProt P50549 1-477). As to conditions: protein: recombinant; tags: N-terminal GST; dsDNA, one strand shown. The method in brief:
as §1

Another assay concerns the target SPIB (Homo sapiens, UniProt Q01892 1-262). As to conditions: protein: recombinant; tags: N-terminal GST; dsDNA, one strand shown. The method, boiled down:
as §1

Another assay addresses T8, ELK3 (Homo sapiens, UniProt P41970 1-407).
T8 sequence: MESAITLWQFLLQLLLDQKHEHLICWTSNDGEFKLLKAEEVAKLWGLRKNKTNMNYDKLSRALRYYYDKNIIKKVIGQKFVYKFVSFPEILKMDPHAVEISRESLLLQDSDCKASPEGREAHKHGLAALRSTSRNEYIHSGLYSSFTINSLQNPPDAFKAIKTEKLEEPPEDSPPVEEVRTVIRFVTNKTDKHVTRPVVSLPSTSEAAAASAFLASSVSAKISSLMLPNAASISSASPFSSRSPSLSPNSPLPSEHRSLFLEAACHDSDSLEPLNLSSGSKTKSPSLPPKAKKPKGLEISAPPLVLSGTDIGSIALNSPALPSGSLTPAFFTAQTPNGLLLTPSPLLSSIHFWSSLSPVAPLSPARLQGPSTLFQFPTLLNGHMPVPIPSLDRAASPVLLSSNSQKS
As to conditions: protein: recombinant; tags: N-terminal GST; dsDNA, one strand shown. The method in brief:
as §1

For another assay, the target named is T9, FEV (Homo sapiens, UniProt Q99581 1-238).
T9 sequence: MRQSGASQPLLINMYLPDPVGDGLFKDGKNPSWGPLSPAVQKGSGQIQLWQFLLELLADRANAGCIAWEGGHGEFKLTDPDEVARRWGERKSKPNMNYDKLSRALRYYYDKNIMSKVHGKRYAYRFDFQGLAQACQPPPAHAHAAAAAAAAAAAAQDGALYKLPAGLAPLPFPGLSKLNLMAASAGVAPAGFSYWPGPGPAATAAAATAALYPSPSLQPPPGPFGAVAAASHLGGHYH
As to conditions: protein: recombinant; tags: N-terminal GST; dsDNA, one strand shown. The method in brief: as §1

For the next assay, the target named is T10, ETV2 (Homo sapiens, UniProt O00321 1-342).
T10 sequence: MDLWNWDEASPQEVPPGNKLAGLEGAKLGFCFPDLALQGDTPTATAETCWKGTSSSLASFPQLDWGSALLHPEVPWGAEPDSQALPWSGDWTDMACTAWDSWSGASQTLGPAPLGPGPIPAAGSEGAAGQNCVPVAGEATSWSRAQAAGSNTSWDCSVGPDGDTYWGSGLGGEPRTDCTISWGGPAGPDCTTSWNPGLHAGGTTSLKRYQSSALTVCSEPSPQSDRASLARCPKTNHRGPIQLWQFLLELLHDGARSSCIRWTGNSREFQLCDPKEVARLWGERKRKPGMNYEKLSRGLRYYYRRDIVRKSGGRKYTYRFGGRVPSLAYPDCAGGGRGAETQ
As to conditions: protein: recombinant; tags: N-terminal GST; dsDNA, one strand shown. The method, boiled down: as §1

Chain of CRX (O43186 whole entry): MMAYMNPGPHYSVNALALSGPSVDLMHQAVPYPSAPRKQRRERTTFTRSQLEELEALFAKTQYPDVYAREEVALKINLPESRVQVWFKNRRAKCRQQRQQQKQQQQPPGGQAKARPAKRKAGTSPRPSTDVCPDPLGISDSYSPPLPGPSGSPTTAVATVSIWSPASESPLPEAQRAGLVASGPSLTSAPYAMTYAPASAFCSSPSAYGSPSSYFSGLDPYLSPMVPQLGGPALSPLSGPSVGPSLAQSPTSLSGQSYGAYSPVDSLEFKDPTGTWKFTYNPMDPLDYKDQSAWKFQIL
Chain of ELF4 (Q99607 whole entry): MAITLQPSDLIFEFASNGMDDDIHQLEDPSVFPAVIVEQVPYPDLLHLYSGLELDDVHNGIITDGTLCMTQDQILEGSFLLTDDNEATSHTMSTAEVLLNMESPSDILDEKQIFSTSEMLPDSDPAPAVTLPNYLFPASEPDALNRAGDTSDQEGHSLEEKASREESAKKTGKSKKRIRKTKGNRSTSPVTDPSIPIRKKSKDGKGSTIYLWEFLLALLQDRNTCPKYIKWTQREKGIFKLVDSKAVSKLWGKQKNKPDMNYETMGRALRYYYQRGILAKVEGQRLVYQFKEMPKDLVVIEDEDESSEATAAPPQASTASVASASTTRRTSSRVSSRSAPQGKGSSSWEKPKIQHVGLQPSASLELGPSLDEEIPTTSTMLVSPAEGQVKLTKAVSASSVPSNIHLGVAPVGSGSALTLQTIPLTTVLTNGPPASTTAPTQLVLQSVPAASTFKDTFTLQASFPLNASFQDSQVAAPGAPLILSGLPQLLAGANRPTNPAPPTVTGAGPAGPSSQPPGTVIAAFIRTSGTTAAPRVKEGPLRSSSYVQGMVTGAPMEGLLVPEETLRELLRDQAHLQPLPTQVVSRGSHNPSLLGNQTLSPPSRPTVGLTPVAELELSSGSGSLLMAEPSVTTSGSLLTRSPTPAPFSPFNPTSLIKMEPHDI
Chain of ETV5 (P41161 whole entry): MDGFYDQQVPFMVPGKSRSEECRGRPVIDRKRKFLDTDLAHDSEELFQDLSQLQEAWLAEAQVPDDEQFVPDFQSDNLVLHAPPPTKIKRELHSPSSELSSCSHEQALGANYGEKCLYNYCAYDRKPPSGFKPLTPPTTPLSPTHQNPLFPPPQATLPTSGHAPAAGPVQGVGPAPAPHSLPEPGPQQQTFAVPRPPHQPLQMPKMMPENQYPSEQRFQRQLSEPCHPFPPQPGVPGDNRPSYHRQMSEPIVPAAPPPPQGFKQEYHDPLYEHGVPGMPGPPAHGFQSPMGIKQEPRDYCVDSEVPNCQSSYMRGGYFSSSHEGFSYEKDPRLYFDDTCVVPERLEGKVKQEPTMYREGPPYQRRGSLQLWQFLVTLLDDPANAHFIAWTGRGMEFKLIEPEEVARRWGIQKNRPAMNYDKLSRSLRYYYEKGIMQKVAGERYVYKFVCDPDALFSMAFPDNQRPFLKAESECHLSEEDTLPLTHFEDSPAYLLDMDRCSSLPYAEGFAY
Chain of HSF1 (Q00613 whole entry): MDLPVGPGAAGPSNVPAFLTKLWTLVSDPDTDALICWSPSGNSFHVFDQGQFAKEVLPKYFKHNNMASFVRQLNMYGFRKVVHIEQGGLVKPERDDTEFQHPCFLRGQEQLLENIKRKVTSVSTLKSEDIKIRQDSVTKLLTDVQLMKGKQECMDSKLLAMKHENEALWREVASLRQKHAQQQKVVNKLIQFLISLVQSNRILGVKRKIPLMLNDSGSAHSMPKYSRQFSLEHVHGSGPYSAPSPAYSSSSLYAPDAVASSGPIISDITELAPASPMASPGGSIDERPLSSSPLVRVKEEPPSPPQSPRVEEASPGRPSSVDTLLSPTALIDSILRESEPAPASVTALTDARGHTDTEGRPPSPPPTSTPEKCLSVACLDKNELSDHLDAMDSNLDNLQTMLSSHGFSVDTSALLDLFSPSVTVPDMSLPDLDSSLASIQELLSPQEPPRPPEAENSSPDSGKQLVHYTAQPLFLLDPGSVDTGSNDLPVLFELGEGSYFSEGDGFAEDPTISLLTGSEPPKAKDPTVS
Chain of ELF1 (P32519 whole entry): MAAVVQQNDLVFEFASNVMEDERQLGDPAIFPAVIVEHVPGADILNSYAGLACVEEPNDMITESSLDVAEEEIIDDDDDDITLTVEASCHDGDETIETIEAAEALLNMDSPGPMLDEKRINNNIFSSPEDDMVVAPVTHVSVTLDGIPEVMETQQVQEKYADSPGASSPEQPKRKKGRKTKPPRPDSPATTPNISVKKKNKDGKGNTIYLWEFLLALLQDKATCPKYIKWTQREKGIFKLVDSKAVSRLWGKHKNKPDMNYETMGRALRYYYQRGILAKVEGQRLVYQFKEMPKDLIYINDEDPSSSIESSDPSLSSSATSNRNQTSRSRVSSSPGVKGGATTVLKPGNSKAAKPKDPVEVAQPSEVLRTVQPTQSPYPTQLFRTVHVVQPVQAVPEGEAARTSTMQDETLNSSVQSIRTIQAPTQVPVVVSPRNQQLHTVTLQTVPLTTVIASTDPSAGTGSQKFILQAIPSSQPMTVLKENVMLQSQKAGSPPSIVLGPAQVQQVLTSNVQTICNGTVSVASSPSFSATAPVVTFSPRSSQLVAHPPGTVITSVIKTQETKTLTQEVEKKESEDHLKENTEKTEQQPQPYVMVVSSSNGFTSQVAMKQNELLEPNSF
Chain of ETV1 (P50549 whole entry): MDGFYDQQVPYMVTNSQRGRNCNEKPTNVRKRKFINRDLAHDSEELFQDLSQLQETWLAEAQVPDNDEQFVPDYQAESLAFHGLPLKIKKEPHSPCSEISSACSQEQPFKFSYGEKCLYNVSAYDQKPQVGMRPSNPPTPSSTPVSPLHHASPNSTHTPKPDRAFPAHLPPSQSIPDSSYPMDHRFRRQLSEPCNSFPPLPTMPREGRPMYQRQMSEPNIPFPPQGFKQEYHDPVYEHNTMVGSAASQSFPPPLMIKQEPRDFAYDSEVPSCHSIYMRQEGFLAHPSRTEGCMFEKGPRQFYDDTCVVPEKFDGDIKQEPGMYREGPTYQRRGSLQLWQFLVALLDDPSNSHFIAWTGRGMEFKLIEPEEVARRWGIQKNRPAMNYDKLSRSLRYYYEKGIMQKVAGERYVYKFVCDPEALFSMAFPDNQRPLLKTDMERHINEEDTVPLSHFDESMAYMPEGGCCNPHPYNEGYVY
Chain of SPIB (Q01892 whole entry): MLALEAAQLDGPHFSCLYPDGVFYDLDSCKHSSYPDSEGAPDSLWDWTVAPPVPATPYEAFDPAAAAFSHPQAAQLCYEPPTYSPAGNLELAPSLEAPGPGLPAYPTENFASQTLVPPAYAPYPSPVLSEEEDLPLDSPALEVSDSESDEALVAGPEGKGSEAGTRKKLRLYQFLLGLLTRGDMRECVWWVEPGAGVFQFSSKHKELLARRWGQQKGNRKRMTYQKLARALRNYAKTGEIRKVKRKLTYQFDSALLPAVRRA

For TAGTCT, the binding signal in the assay with FLI1 is 1.09 fold enrichment (6-mer frequency, TF over GST control); with ELK1 it was 1.07 fold enrichment (6-mer frequency, TF over GST control); in the assay with GABPA, 1.21 fold enrichment (6-mer frequency, TF over GST control); with ERG it was 1.08 fold enrichment (6-mer frequency, TF over GST control); with ELF1 it was 1.07 fold enrichment (6-mer frequency, TF over GST control); with EHF it was 1.05 fold enrichment (6-mer frequency, TF over GST control). The binding signal in the assay with SPI1 was 1.07 fold enrichment (6-mer frequency, TF over GST control); with ETV5, 1.01 fold enrichment (6-mer frequency, TF over GST control); with HSF1, 1.4 fold enrichment (6-mer frequency, TF over GST control); in the assay with SPIC it was 1.05 fold enrichment (6-mer frequency, TF over GST control); with ELF4, 1.03 fold enrichment (6-mer frequency, TF over GST control); in the assay with ELF3, 1.14 fold enrichment (6-mer frequency, TF over GST control). In addition, the binding signal was 1.4 fold enrichment (6-mer frequency, TF over GST control) with CRX and 1.01 fold enrichment (6-mer frequency, TF over GST control) with ETV1.
Consider ATAAGC, for which the binding signal with FLI1 was 1.02 fold enrichment (6-mer frequency, TF over GST control); in the assay with ELK1, 1.09 fold enrichment (6-mer frequency, TF over GST control); with GABPA it was 1.11 fold enrichment (6-mer frequency, TF over GST control); with ERG, 1.08 fold enrichment (6-mer frequency, TF over GST control); with ELF1 it was 1.1 fold enrichment (6-mer frequency, TF over GST control); with EHF it was 1.05 fold enrichment (6-mer frequency, TF over GST control). The binding signal is 1.01 fold enrichment (6-mer frequency, TF over GST control) in the assay with SPI1; 1.11 fold enrichment (6-mer frequency, TF over GST control) in the assay with SPIB; 1.05 fold enrichment (6-mer frequency, TF over GST control) with ELK3; 1.02 fold enrichment (6-mer frequency, TF over GST control) with FEV; 1.11 fold enrichment (6-mer frequency, TF over GST control) with ETV5; 1.67 fold enrichment (6-mer frequency, TF over GST control) with HSF1. Besides, the binding signal in the assay with SPIC was 1.08 fold enrichment (6-mer frequency, TF over GST control); with ELF4 it was 1.11 fold enrichment (6-mer frequency, TF over GST control); with ETV2, 1.07 fold enrichment (6-mer frequency, TF over GST control); with ELF3, 1.12 fold enrichment (6-mer frequency, TF over GST control); in the assay with CRX, 2.4 fold enrichment (6-mer frequency, TF over GST control); with ETV1, 1.11 fold enrichment (6-mer frequency, TF over GST control).

(Values after article PMC7862700, “An all-to-all approach to the identification of sequence-specific readers for epigenetic DNA modifications on cytosine”.)
